The structures appear in SMILES notation. Records with an inconclusive call do not appear. Calls of active or inactive are those of the source. Calls follow the shape of the dose curve; as a rule, active = well fitted cell-killing curve with a large enough effect in the repeat runs; inconclusive = weak or mixed curves, or effect the other way; inactive = flat fitted curve, though single readings scatter. Where a SMILES comes first, the peptide text is derived from it. [ ]: non-standard residue; d: D form. pGlu = O=C1CC[C@@H](C(=O)O)N1
% is scaled to controls: 0 for no effect and ±100 for the full control effect.

This assay can be described thus: qHTS assay to identify small molecule agonists of the estrogen receptor beta (ER-beta) signaling pathway - cell viability counter screen (AID 1259380). Also: nearly all actives have a fitted effect of over 30% in size. The settings on record: ER-beta-bla HEK293T viability, CellTiter-Glo luminescence, 16 h; series mostly up to 92.4 µM; activity change, negative = cytotoxicity: at the top concentration. The text has this:
National Center for Advancing Translational Sciences [NCATS]
NIH Chemical Genomics Center [NCGC]
U.S. Environmental Protection Agency [EPA]
National Institutes of Environmental Health Sciences [NIEHS]
National Toxicology Program [NTP]
U.S. Food and Drug Administration [FDA]
Estrogen receptor (ER), a nuclear hormone receptor, plays an important role in development, metabolic homeostasis and reproduction. Two subtypes of ER, ER-alpha and ER-beta, have similar expression patterns with some uniqueness in both types. Endocrine disrupting chemicals (EDCs) and their interactions with steroid hormone receptors like ER causes disruption of normal endocrine function. To identify the compounds that activate ER signaling, an ER beta-UAS-bla GripTite cell line (Life Technologies, Madison, WI, USA) containing a beta-lactamase reporter gene under the control of an UAS response element was used to screen Tox21 10K compound library. The cytotoxicity of the Tox21 compound library against the ER-beta-bla cell line was tested in parallel by measuring the cell viability using CellTiter-Glo assay in the same wells.
Tox21 Assay Protocol Summary:
ER-beta-UAS-bla HEK293T cells were dispensed at 2,000 cells/5 uL of assay medium containing 2% charcoal stripped FBS per well into black wall/clear-bottom 1536-well plates using a Multidrop Combi (ThermoFisher Scientific, Waltham, MA) dispenser. After the assay plates were incubated at a 37C and 5% CO2 for 6 hr, 23 nL of compounds dissolved in DMSO, positive controls or DMSO only was transferred to the assay plate by a Pintool station (Kalypsys, San Diego, CA). The plates were incubated at 37C and 5% CO2 for 16 hr. Then 1 uL of LiveBLAzerTM B/G FRET substrate was added using a BioRAPTR FRD (Flying Reagent Dispenser, Aurora Discovery, San Diego, CA) and then the plates were incubated at room temperature for 2 hours, and fluorescence intensity was measured by an Envision plate reader (PerkinElmer, Shelton, CT). For cell viability readout that measures cytotoxicity, 4 uL/well of CellTiter-Glo reagent was added into the assay plates using a FRD. After 30 min incubation at room temperature, the luminescence intensity in the plates was measured using a ViewLux (PerkinElmer) plate reader.
For `CN(C)C(=O)Oc1ccc[n+](C)c1`, the “activity change, negative = cytotoxicity” value is 11.2% [at 42.5 µM] (inactive).
With `FB(F)F` the figure was 2.49% (inactive); with `CC1(C)OC[C@@H](COC(=O)CCc2ccc(OC[C@@H](O)CNCCNC(=O)N3CCOCC3)cc2)O1`, -1.35% [at 42.5 µM] (inactive); with `CC[N+](CC)(CC(=O)Nc1c(C)cccc1C)Cc1ccccc1` (tested in a mixture with another compound), 2.7% [at 42.5 µM] (inactive).
On to `CCN(CC#N)c1cccc(C)c1`, for which the “activity change, negative = cytotoxicity” value is 4.56% (inactive).
In the case of `NS(=O)(=O)Cc1noc2ccccc12`, the “activity change, negative = cytotoxicity” value was 0.592% [at 42.5 µM] (inactive).
Take `C[N+]1(C)CCCC(OC(=O)C(O)(c2ccccc2)c2ccccc2)C1` (stereo not given): the “activity change, negative = cytotoxicity” value is 3.9% [at 42.5 µM] (inactive).
Turning to `NC(=O)NC1N=C([O][Al])NC1=O` (stereo not given), the “activity change, negative = cytotoxicity” value is 0.861% [at 42.5 µM] (inactive).
Regarding `C=CN1CCCCCC1=O`, the “activity change, negative = cytotoxicity” value is -0.546% (inactive).
As to `CN(C)CCCN(C)CCCN(C)C`, the “activity change, negative = cytotoxicity” value is -0.272% (inactive).
With `CCCCCCCCCCCCSC` the figure was 0.45% (inactive); with `O=C1NC(=O)C2CC=CCC12` (stereo not given), -1.88% (inactive); with `O=[N+]([O-])c1ccc(/C=N\O)o1`, 0.689% [at 42.5 µM] (inactive).
On to `COCCOCC(OC)OC`, for which the “activity change, negative = cytotoxicity” value is 2.51% [at 42.5 µM] (inactive).
As to `CO[C@@]1(NC(=O)CSC[C@@H](N)C(=O)O)C(=O)N2C(C(=O)O)=C(CSc3nnnn3C)CS[C@@H]21`, the “activity change, negative = cytotoxicity” value was 6.36% [at 42.5 µM] (inactive).
Consider `CCOC(=O)COC(=O)c1ccccc1C(=O)OCC`, for which the “activity change, negative = cytotoxicity” value is 1.08% (inactive).
For the molecule `CC(=O)Nc1ccc(OCC(O)CNC(C)C)cc1` (stereo not given), the “activity change, negative = cytotoxicity” value is 0.0697% [at 42.5 µM] (inactive).
As for `CC(C)NNC(=O)c1ccncc1`, the “activity change, negative = cytotoxicity” value was 10.5% [at 42.5 µM] (inactive).
For the molecule `CC(=O)NC(=O)c1ccccc1O`, the “activity change, negative = cytotoxicity” value was 9.8% [at 42.5 µM] (inactive).
For `C=CCCC(=O)O`, the “activity change, negative = cytotoxicity” value was 7.01% (inactive).
To `CCCC[N+](C)(CCCC)CCCC` belongs 7.08% (inactive); to `CCCCCC(C)N` (stereo not given), 7.55% [at 42.5 µM] (inactive); to `COc1c(N2CCNC(C)C2)c(F)cc2c(=O)c(C(=O)O)cn(C3CC3)c12` (stereo not given), 6.74% [at 42.5 µM] (inactive).
With `CCNC(=O)[C@@H]1CCCN1C(=O)[C@H](CCCN=C(N)N)NC(=O)[C@H](CC(C)C)NC(=O)CNC(=O)[C@H](Cc1ccc(O)cc1)NC(=O)[C@H](CO)NC(=O)[C@H](Cc1c[nH]c2ccccc12)NC(=O)[C@H](Cc1cnc[nH]1)NC(=O)[C@@H]1CCC(=O)N1` ([pGlu]HWSYGLRP-NHEt) the figure was 6.13% [at 42.5 µM] (inactive).
Regarding `Nc1ccccn1`, the “activity change, negative = cytotoxicity” value is -0.613% (inactive).
With `C=C(C)C(=O)OCCOCCOCCOCCOC(=O)C(=C)C`, the “activity change, negative = cytotoxicity” value is 5.68% (inactive).
In the case of `Cc1ccc(C(=O)c2ccc(CC(=O)O)n2C)cc1`, the “activity change, negative = cytotoxicity” value is -4.18% [at 42.5 µM] (inactive).
As for `O=C1c2ccccc2C(=O)c2cc(O)ccc21`, the “activity change, negative = cytotoxicity” value was -0.99% (inactive).
Regarding `CCCCCCCCCCCCCCC(=O)O`, the “activity change, negative = cytotoxicity” value was -8.34% (inactive).
In the case of `COC(=O)Nc1ccc(Cl)c(Cl)c1`, the “activity change, negative = cytotoxicity” value was -14.5% (inactive).
Take `O=C(O)CC(C(=O)O)S(=O)(=O)O` (stereo not given): the “activity change, negative = cytotoxicity” value is 7.1% (inactive).
Turning to `CC1=CC(=O)[C@H]2C[C@@H]1C2(C)C`, the “activity change, negative = cytotoxicity” value is 0.0243% (inactive).
Turning to `CC(=O)C1CCCCC1=O` (stereo not given), the “activity change, negative = cytotoxicity” value is 3.96% (inactive).
As for `CCCn1cc[n+](C)c1C`, the “activity change, negative = cytotoxicity” value is 2.42% (inactive).
With `CC1=NN(c2cc(S(=O)(=O)O)ccc2Cl)C(=O)C1N=Nc1ccccc1` (stereo not given) the figure was -0.36% (inactive); with `CC(COc1ccccc1)NN` (stereo not given), 0.325% [at 42.5 µM] (inactive); with `NO`, 1.57% (inactive).
On to `CC(C)(C)C(=O)c1ccccc1`, for which the “activity change, negative = cytotoxicity” value is 1.12% (inactive).
With `CCN[C@@H]1C[C@H](N)[C@@H](OC2OC(CN)=CCC2N)[C@H](O)[C@H]1O[C@H]1OC[C@](C)(O)[C@H](NC)[C@H]1O` (stereo not given in full) the figure was 6.54% [at 0.349 µM] (inactive); with `O=C(CO)[C@@H](O)[C@H](O)[C@H](O)CO`, 1.97% (inactive).

The values above are taken from PubChem BioAssay (Tox21).
